“And” between values parts separate entries of the source, which are not always exact repeats. Equal entries are not always repeated. The source made the active and inactive calls.

A short description of assay [1]: small molecules captured by biotinylated probe aFSTL3 – biochemical, small-molecule microarray, fluorescence 635/667, stem cell growth factor project, primary screen (AID 1064).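 Also: measures binding of the biotinylated anti-FSTL3 antibody to printed compounds.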 As to conditions: higher = more signal.
Assay [2] is described as follows: binders from COS7 lysate, DM2A8 probe, primary screen, torsin A project, cell lysate, small-molecule microarray, fluorescence 635/667 (AID 1065). As to conditions: higher = more signal, COS7 lysate expressing mutant human TOR1A.
Assay [3] can be described thus: small molecules captured by biotinylated probe aFGF2 – biochemical, small-molecule microarray, fluorescence 635/667, stem cell growth factor project, primary screen (AID 1067).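 Also: measures binding of biotinylated aFGF2 protein to printed compounds on slides; z-score merges feature fluorescence and signal-to-noise across triplicate slides.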 As to conditions: higher = more signal.
Assay [4] can be described thus: small molecules captured by biotinylated probe aFGF10 – biochemical, small-molecule microarray, fluorescence 635/667, stem cell growth factor project, primary screen (AID 1071).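 Also: score merges 667 nm spot intensity and signal to noise from triplicate slides.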 As to conditions: higher = more signal.
In assay [5] the target is Neurogenic locus notch homolog protein 2 (Homo sapiens) (UniProt Q04721). Description: small molecules binding Notch2 protein – biochemical, small-molecule microarray, 635 nm fluorescence, stem cell growth factors, primary screen (AID 1073). As to conditions: higher = more signal.
Assay [6] addresses Pro-neuregulin-1, membrane-bound isoform (Homo sapiens) (UniProt Q02297). Kind of assay: small molecules binding neuregulin-1 protein – biochemical, small-molecule microarray, fluorescence 635/667, psychiatric disease protein project, primary screen (AID 1075).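 Also: score combines 667 nm spot fluorescence with signal to noise.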 As to conditions: NRG1 binding, 635 nm fluorescence, higher = more signal.
Assay [7] concerns Neuregulin-1 EGF-like domain. Description: small molecules binding NRG1 EGF domain – biochemical, small-molecule microarray, 635 nm fluorescence, primary screen (AID 1081).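 Also: binding of the protein to compounds printed on small-molecule microarray slides.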 As to conditions: higher = more signal.
Assay [8] can be described thus: FRG1 expression reporter modulators in myotubes – cell-based, C2C12 myotubes, firefly/Renilla luciferase, luminescence, FRG1 inhibition for FSHD, primary screen (AID 1084). As to conditions: FRG1 promoter luciferase, higher = more signal, called active from +8 up or from −8 down.
Assay [9] in a line: small molecules captured by biotinylated probe aFST – biochemical, small-molecule microarray, fluorescence 635/667, stem cell growth factor project, primary screen (AID 1086).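 Also: score merges 667 nm fluorescence with signal-to-noise of each printed compound spot.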 The note with it: higher = more signal.
The nature of assay [10]: binders of probe aHhip on microarray, primary screen, stem cell growth factor project, biochemical, small-molecule microarray, fluorescence 635/667 (AID 1087).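 Also: score merges spot fluorescence at 667nm with spot signal to noise ratio.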 As to conditions: higher = more signal.
The subject of assay [11] is PRMT1 (protein arginine N-methyltransferase 1). Description: small molecules binding arginine methyltransferase PRMT1 – biochemical, small-molecule microarray, 635 nm fluorescence, primary screen (AID 1088).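 Also: binding of Prmt1 protein to compounds spotted on small-molecule microarray slides.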 The note with it: higher = more signal.
Assay [12] is described as follows: growth effects on S. cerevisiae YJM789 – YJM789 clinical isolate, OD600, 24 h, basal, primary screen (AID 1089).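 Also: growth of clinical yeast isolate S. cerevisiae YJM 789 seeded 1000 cells per well; test concentration not given here.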 The note with it: higher = more signal, called active from +8 up or from −8 down.
The nature of assay [13]: S. pombe growth modifiers, basal conditions – strain 972, OD600, 24 h, no modulator, primary screen (AID 1090).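 Also: basal condition with compound alone and no growth modifier present; test concentration not given here.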 The note with it: S. pombe 972 growth, higher = more signal, called active from +8 up or from −8 down.
Assay [14] in a line: budding yeast growth modifiers under rapamycin – strain BY4716, OD600, 96 h, primary screen (AID 1091). Also: test concentration not given here. As to conditions: S. cerevisiae BY4716 + rapamycin, higher = more signal, called active from +8 up or from −8 down.
For assay [15], the target named is Torsin-1A-interacting protein 2 (Homo sapiens) (UniProt Q8NFQ8). Description: small molecules binding lysate-expressed LULL1 – cell lysate, human LULL1 lysate, 635/667 nm fluorescence, primary screen (AID 1092).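 Also: score merges per-feature 667 nm fluorescence with signal-to-noise.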 The note with it: small-molecule microarray, hLULL1 lysate binding, 635 nm fluorescence; higher = more signal.
Sequence of Torsin-1A-interacting protein 2 (Homo sapiens) (Q8NFQ8 whole entry, looked up): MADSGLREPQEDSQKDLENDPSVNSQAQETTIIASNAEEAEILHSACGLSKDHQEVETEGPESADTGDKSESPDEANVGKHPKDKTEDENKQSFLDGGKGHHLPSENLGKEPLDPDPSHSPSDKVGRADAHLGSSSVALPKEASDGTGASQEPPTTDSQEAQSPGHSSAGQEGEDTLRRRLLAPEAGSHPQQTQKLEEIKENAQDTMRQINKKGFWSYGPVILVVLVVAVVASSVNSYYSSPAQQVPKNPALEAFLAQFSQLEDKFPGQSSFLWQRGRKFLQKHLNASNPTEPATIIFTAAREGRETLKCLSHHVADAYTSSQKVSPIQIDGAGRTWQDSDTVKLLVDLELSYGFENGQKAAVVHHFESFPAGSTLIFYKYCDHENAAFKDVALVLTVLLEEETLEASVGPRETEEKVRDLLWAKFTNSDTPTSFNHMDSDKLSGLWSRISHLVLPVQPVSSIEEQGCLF
Assay [16] is described as follows: optical density change of DRC41 E. coli – strain DRC41, OD650, 24 h, E. coli filamentation project, primary screen (AID 1093).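 Also: MC1000 strain lacking acrAB efflux and sulA so SOS filamentation is blocked; test concentration not given here.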 As to conditions: E. coli DRC41 growth, higher = more signal, called active from +8 up or from −8 down.
Assay [17] in a line: probe aLefty2 binding to arrayed compounds – biochemical, biotinylated probe, 635/667 nm fluorescence, primary screen (AID 1094).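 Also: score merges spot fluorescence near 667 nm with spot signal-to-noise ratio.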 As to conditions: small-molecule microarray, higher = more signal.
For assay [18], the system named is Noggin (protein binding on small-molecule microarray). Description: small molecules binding Noggin protein – biochemical, 635/667 nm fluorescence, primary screen (AID 1095).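 Also: score merges 667 nm feature fluorescence with signal to noise over triplicate slides.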 The note with it: 635 nm fluorescence, higher = more signal.
In assay [19] the target is Neurogenic locus notch homolog protein 3 (Homo sapiens) (UniProt Q9UM47). Kind of assay: small molecules binding NOTCH3 protein – biochemical, 635/667 nm fluorescence, primary screen (AID 1096). The note with it: small-molecule microarray, 635 nm fluorescence, higher = more signal.
Sequence of Neurogenic locus notch homolog protein 3 (Homo sapiens) (Q9UM47 whole entry, looked up): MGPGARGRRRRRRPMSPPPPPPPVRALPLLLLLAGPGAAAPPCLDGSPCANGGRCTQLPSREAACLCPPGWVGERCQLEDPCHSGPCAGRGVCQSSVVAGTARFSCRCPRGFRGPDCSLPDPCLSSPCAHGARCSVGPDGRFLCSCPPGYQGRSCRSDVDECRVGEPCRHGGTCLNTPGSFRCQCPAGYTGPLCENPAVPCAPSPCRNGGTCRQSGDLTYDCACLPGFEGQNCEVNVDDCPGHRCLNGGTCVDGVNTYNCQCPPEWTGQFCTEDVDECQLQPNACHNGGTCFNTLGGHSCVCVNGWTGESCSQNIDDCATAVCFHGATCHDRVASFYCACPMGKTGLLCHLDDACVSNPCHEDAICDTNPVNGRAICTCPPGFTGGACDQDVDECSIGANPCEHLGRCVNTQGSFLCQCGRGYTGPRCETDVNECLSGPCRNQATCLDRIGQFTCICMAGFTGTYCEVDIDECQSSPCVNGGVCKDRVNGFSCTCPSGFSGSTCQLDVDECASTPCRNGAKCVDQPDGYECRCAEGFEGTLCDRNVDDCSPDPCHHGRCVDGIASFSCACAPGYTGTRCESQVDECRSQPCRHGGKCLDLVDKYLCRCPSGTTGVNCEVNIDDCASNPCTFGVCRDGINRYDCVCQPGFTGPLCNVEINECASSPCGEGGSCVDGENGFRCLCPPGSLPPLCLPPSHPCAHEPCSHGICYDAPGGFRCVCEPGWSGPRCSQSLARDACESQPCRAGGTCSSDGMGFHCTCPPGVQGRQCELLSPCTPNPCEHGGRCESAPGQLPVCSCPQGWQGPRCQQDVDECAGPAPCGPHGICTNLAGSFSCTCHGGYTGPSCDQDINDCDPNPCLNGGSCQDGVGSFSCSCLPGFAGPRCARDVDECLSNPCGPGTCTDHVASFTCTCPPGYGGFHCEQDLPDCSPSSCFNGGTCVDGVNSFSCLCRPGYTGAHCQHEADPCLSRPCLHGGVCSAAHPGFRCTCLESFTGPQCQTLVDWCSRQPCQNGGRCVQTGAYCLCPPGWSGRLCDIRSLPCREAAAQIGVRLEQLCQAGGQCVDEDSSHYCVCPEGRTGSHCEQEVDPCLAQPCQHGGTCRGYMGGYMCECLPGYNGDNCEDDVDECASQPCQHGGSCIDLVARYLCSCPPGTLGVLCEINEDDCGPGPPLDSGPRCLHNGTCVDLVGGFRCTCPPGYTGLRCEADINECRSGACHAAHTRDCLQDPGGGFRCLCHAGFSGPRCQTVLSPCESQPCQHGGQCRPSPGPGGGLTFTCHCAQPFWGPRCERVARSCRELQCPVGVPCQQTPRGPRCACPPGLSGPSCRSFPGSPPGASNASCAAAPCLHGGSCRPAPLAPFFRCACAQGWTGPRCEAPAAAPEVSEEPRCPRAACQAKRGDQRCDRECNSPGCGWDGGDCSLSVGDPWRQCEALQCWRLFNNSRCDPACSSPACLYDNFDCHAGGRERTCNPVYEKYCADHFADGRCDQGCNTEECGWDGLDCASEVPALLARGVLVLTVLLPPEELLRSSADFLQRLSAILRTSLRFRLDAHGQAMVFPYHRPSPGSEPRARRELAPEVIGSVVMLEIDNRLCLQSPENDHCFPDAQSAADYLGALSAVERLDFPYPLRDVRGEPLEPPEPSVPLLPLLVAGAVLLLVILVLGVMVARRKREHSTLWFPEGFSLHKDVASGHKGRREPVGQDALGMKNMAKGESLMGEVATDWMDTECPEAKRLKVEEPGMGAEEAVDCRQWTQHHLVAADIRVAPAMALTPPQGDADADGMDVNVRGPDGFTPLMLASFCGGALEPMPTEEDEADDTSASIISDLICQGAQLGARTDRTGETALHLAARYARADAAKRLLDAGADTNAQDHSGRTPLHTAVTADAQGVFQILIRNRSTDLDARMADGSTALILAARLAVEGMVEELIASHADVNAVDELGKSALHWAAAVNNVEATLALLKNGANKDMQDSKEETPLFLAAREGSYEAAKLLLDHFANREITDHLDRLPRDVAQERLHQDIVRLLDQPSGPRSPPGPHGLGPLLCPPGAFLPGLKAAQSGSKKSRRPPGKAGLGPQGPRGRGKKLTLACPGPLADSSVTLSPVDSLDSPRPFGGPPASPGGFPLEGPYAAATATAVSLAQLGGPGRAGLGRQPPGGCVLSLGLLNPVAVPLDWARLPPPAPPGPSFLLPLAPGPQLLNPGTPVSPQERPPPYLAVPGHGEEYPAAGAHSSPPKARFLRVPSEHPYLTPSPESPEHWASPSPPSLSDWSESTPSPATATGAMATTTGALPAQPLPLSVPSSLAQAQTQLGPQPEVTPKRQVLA
Assay [20] can be described thus: probe aEGFR binding to arrayed compounds – biochemical, biotinylated probe, 635/667 nm fluorescence, primary screen (AID 1097).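 Also: probe is a biotinylated anti-EGFR antibody binding compounds printed on slides; score combines fluorescence near 667 nm and signal to noise of each spot.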 As to conditions: small-molecule microarray, higher = more signal.

Sequence of Pro-neuregulin-1, membrane-bound isoform (Homo sapiens) (Q02297 whole entry, looked up, the tested form may be a part, canonical isoform): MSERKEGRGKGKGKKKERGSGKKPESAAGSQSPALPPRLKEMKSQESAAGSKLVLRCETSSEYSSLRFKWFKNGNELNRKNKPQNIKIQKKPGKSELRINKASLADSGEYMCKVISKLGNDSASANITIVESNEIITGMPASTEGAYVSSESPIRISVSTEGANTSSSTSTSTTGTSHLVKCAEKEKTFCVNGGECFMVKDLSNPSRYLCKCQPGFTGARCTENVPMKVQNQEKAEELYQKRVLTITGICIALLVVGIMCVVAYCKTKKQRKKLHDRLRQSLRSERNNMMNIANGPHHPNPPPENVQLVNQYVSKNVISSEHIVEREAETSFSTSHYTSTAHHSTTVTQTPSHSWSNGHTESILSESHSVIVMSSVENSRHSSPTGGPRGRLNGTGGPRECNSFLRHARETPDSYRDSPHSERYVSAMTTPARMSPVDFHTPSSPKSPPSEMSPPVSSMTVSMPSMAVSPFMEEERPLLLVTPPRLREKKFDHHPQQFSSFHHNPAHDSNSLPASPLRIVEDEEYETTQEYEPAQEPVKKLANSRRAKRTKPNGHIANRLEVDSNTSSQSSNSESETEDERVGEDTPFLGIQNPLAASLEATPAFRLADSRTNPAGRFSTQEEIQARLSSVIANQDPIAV

In the case of `COC(=O)C1=C2N(Cc3ccccc3)C(C)=C(C(=O)OC)[C@@H](c3ccccc3)N2C(=O)[C@](O)(C(=O)OC)C1`, the composite z-score in assay [1] is -0.416 and -0.485; in [2] it was 0.969 and 0.932; in [3], -0.166 and -0.0477; in assay [4] it was 0.0291 and 0.291; in assay [5], 1.12 and 0.305; in assay [6] it was 0.598 and -0.247. The composite z-score is 1.09 and -0.265 in assay [7]; 0.084 and 0.0516 in [9]; 0.065 and -0.0237 in assay [10]; 0.691 and 0.144 in assay [11]; 1.8 and -0.466 in assay [15]; -0.142 and -0.235 in [17]. For the same compound, the composite z-score in [18] was 1.14 and 0.796; in assay [19], 0.81 and 0.263; in [20], -0.142 and -0.133. Further, the z-score in assay [8] is -0.0085 (inactive) and 0.0331 (inactive); in assay [12], -0.149 (inactive) and -0.0628 (inactive); in assay [13] it was -0.925 (inactive) and -0.134 (inactive); in assay [14], -1.34 (inactive) and -0.299 (inactive); in assay [16] it was 0.788 (inactive) and -0.0132 (inactive).

As to `C[C@@H](c1ccccc1)N1C(=O)[C@H]2[C@H]3[C@H](O)[C@H](O)CC(=O)[C@@H]3CC[C@H]2C1=O`, the composite z-score in [1] is -0.289; in [2], 0.118; in assay [3] it was -0.0193; in assay [4], 0.534; in assay [5], 0.694; in assay [6], -0.0676. Besides, the composite z-score was 0.603 in [7]; 0.435 in [9]; -0.0672 in assay [10]; 0.745 in assay [11]; 0.775 in [15]; -0.0978 in assay [17]. Further, the results for the composite z-score in assay [18], in [19] and in assay [20] were 0.798, 0.82 and 0.596, respectively. In addition, the z-score in assay [8] is -1.06 (inactive); in assay [12], -2.24 (inactive); in [13], -0.971 (inactive); in [14], -0.727 (inactive); in assay [16], -0.46 (inactive).

Take `C#CCCCON=C1C[C@@H](O)[C@@H](O)[C@@H]2[C@@H]3C(=O)N(C4CCCCC4)C(=O)[C@@H]3CC[C@H]12`: the composite z-score in assay [1] was -0.283; in assay [2], 0.145; in [3], -0.0423; in assay [4] it was 0.612; in assay [5], 0.784; in [6], 0.717. Moreover, the composite z-score in assay [7] was 0.793; in assay [9] it was 0.346; in assay [10], -0.0994; in assay [11] it was 0.589; in [15], 1; in assay [17] it was 0.0103. For the same compound, the figures for the composite z-score in [18], in [19] and in assay [20] were 0.417, 0.71 and -0.0842, respectively. Moreover, the z-score was -0.298 (inactive) in assay [8]; -0.177 (inactive) in assay [12]; -0.539 (inactive) in assay [13]; -0.193 (inactive) in [14]; 0.318 (inactive) in assay [16].

`COC(=O)C1=C(C)N(Cc2ccccc2)C2=C3C(=O)N(C)C(=O)[C@@H]3[C@@](O)(C(=O)OC)C(=O)N2[C@@H]1c1ccccc1`: the composite z-score in assay [1] is -0.0472 and -0.448; in assay [2] it was 0.131 and 0.375; in [3], -0.0301 and -0.0158; in assay [4] it was 0.721 and 0.128; in [5], 0.356 and 0.415; in assay [6] it was -0.239 and -0.0154. Moreover, the composite z-score in assay [7] was -0.322 and -0.0698; in assay [9] it was 0.224 and -0.114; in [10], 0.251 and -0.0645; in assay [11], 0.471 and 0.0202; in [15] it was 0.0055 and 0.222; in assay [17], 0.0494 and -0.184. Further, the composite z-score in assay [18] is 0.34 and 0.538; in [19] it was 0.182 and 0.361; in assay [20], -0.138 and 0.131. Besides, the z-score in assay [8] was 0.121 (inactive) and -0.811 (inactive); in assay [12], 0.0264 (inactive) and -1.64 (inactive); in assay [13], -0.774 (inactive) and -1.87 (inactive); in assay [14], -0.807 (inactive) and -0.913 (inactive); in [16], 0.858 (inactive) and -0.0481 (inactive).

Source of the values: PubChem BioAssay.
